Assay results as given in the supplement of paper PMC7366291.
Structures can show the parent of a compound that is named as a salt. ± gives the standard deviation or the standard deviation of the averaged measurements.

Experiments:
Details in all cases: 25 µM; exposure: 24-48 hpf
[1] = system: Danio rerio Tg(wt1b:EGFP) embryo, pronephros; assay: glomerular separation, fold change vs DMSO control; higher = glomeruli further apart (abnormal)
Outline: (§1)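 Using a Fiji macro, distances and angles were calculated from 16 reference points set by hand on maximum projections of pronephroi imaged dorsally (470 nm, 10 z-slices) in agarose-filled 96-well plates. The dechorionated Tg(wt1b:EGFP) zebrafish embryos had received 25 μM compound in 0.5% DMSO in HEPES-buffered E3 with 0.003% PTU from 24 to 48 hpf at 28.5°C. Values more than 2 SD from a feature's mean were excluded. Each feature appears as a fold change over the mean of DMSO-treated embryos from the same day.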

[2] = system: Danio rerio Tg(wt1b:EGFP) embryo, pronephros; assay: glomerular width (mean of left and right), fold change vs DMSO control; higher = wider glomerulus
Outline: as §1

[3] = system: Danio rerio Tg(wt1b:EGFP) embryo, pronephros; assay: fraction of imaged embryos annotated as normal kidney; higher = less nephrotoxic; extreme values may be limits of the assay
Outline: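 Dechorionated Tg(wt1b:EGFP) zebrafish embryos were exposed in 12-well plates to 25 μM compound in 0.5% DMSO, 5 mM HEPES-buffered E3 with 0.003% PTU, from 24 to 48 hpf at 28.5°C. Tricaine-anaesthetised larvae were oriented dorsally in agarose-filled 96-well plates, and pronephroi were imaged by widefield fluorescence (470 nm, 10 z-slices). Each embryo was manually annotated from maximum projections. The read-out is the fraction of embryos per treatment assigned to the normal-kidney category.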

[4] = system: Danio rerio Tg(wt1b:EGFP) embryo, pronephros; assay: pronephric angle neck segment to proximal convoluted tubule (mean of left and right), fold change vs DMSO control; higher = larger pronephric angle
Outline: as §1

CCCCNC(=O)NS(=O)(=O)c1ccc(C)cc1 [Tolbutamide]
glomerular separation [1]: 1.01 ± 0.53 | glomerular width [2]: 1.01 ± 0.014 | fraction of imaged embryos annotated as normal kidney [3]: 0.833 | pronephric angle neck segment [4]: 1.04 ± 0.023

CCN(CC)CCOc1ccc(C(=C(Cl)c2ccccc2)c2ccccc2)cc1 [Clomiphene citrate (Z,E)]
glomerular separation [1]: 1.1 ± 0.41 | glomerular width [2]: 0.981 ± 0.019 | fraction of imaged embryos annotated as normal kidney [3]: 0.75 | pronephric angle neck segment [4]: 0.974 ± 0.053

CN1CCN(CC(=O)N2c3ccccc3C(=O)Nc3cccnc32)CC1 [Pirenzepine dihydrochloride]
glomerular separation [1]: 1.19 ± 0.65 | glomerular width [2]: 0.9891 ± 0.0015 | fraction of imaged embryos annotated as normal kidney [3]: 0.75 | pronephric angle neck segment [4]: 1.03 ± 0.059

CN1C(=O)OC(C)(C)C1=O [Trimethadione]
glomerular separation [1]: 0.837 ± 0.27 | glomerular width [2]: 0.996 ± 0.064 | fraction of imaged embryos annotated as normal kidney [3]: 0.75 | pronephric angle neck segment [4]: 0.935 ± 0.026

CC[C@@H]1C(=O)OC[C@@H]1Cc1cncn1C [Pilocarpine nitrate]
glomerular separation [1]: 1.19 ± 0.19 | glomerular width [2]: 1.04 ± 0.051 | fraction of imaged embryos annotated as normal kidney [3]: 0.667 | pronephric angle neck segment [4]: 1.02 ± 0.021

CC(=O)[C@H]1CC[C@H]2[C@@H]3C=CC4=CC(=O)CC[C@@]4(C)[C@@H]3CC[C@]12C [Dydrogesterone]
glomerular separation [1]: 1.29 ± 0.6 | glomerular width [2]: 1.04 ± 0.02 | fraction of imaged embryos annotated as normal kidney [3]: 0.833 | pronephric angle neck segment [4]: 0.973 ± 0.012

CC[N+](CC)(CC(=O)Nc1c(C)cccc1C)Cc1ccccc1 [Denatonium benzoate]
glomerular separation [1]: 0.973 ± 0.36 | glomerular width [2]: 0.844 ± 0.018 | fraction of imaged embryos annotated as normal kidney [3]: 0.917 | pronephric angle neck segment [4]: 0.99113 ± 0.00026

CC(C)COCC(CN(Cc1ccccc1)c1ccccc1)N1CCCC1 (stereo not drawn) [Bepridil hydrochloride]
glomerular separation [1]: 0.94 ± 0.41 | glomerular width [2]: 1.03 ± 0.03 | fraction of imaged embryos annotated as normal kidney [3]: 0.818 | pronephric angle neck segment [4]: 0.993 ± 0.033

CN(C)c1nc(N(C)C)nc(N(C)C)n1 [Altretamine]
glomerular separation [1]: 0.998 ± 0.46 | glomerular width [2]: 0.923 ± 0.011 | fraction of imaged embryos annotated as normal kidney [3]: 0.917 | pronephric angle neck segment [4]: 1.06 ± 0.062

N/C(=N\C(=O)c1nc(Cl)c(N)nc1N)NCc1ccccc1 [Benzamil hydrochloride]
glomerular separation [1]: 0.935 ± 0.43 | glomerular width [2]: 1.05 ± 0.019 | fraction of imaged embryos annotated as normal kidney [3]: 0.917 | pronephric angle neck segment [4]: 0.98 ± 0.018

O=C(O)CCC(=O)Nc1ccc(S(=O)(=O)Nc2nccs2)cc1 [Succinylsulfathiazole]
glomerular separation [1]: 0.974 ± 0.39 | glomerular width [2]: 1.03 ± 0.012 | fraction of imaged embryos annotated as normal kidney [3]: 0.667 | pronephric angle neck segment [4]: 0.997 ± 0.029

O=c1cc(-c2ccc(O)c(O)c2)oc2cc(O)cc(O)c12 [Luteolin]
glomerular separation [1]: 0.869 ± 0.36 | glomerular width [2]: 0.9662 ± 0.004 | fraction of imaged embryos annotated as normal kidney [3]: 0.917 | pronephric angle neck segment [4]: 0.999 ± 0.006

O=C(O)/C=C/c1ccc(Cn2ccnc2)cc1 [Ozagrel hydrochloride]
glomerular separation [1]: 1.04 ± 0.32 | glomerular width [2]: 1.01 ± 0.032 | fraction of imaged embryos annotated as normal kidney [3]: 0.833 | pronephric angle neck segment [4]: 0.98 ± 0.011

CC(C)(C)NC[C@H](O)COc1ccccc1C1CCCC1 [Penbutolol sulfate]
glomerular separation [1]: 0.661 ± 0.15 | glomerular width [2]: 0.988 ± 0.02 | fraction of imaged embryos annotated as normal kidney [3]: 0.917 | pronephric angle neck segment [4]: 1.02 ± 0.02

CN(C)CCOC(c1ccccc1)c1ccccc1 [Diphenhydramine hydrochloride]
glomerular separation [1]: 0.907 ± 0.28 | glomerular width [2]: 1.03 ± 0.0021 | fraction of imaged embryos annotated as normal kidney [3]: 0.75 | pronephric angle neck segment [4]: 0.942 ± 0.016

CN1CCCN=C1/C=C/c1cccc(O)c1 [Oxantel pamoate]
glomerular separation [1]: 0.88 ± 0.16 | glomerular width [2]: 1.012 ± 0.0033 | fraction of imaged embryos annotated as normal kidney [3]: 0.917 | pronephric angle neck segment [4]: 1.03 ± 0.034

CCCCNc1ccc(C(=O)OCCN(C)C)cc1
glomerular separation [1]: 1.01 ± 0.33 | glomerular width [2]: 0.959 ± 0.096 | fraction of imaged embryos annotated as normal kidney [3]: 0.833 | pronephric angle neck segment [4]: 1.057 ± 0.0014

O=c1[nH]c(=O)n([C@H]2C[C@H](O)[C@@H](CO)O2)cc1I [Idoxuridine]
glomerular separation [1]: 1.12 ± 0.42 | glomerular width [2]: 1.05 ± 0.017 | fraction of imaged embryos annotated as normal kidney [3]: 0.667 | pronephric angle neck segment [4]: 1.05 ± 0.073

O=C(CCNNC(=O)c1ccncc1)NCc1ccccc1 [Nialamide]
glomerular separation [1]: 1.06 ± 0.4 | glomerular width [2]: 0.97 ± 0.056 | fraction of imaged embryos annotated as normal kidney [3]: 0.583 | pronephric angle neck segment [4]: 0.99 ± 0.061

Nc1nc(=S)c2ncn([C@@H]3O[C@H](CO)[C@@H](O)[C@H]3O)c2[nH]1 [Thioguanosine]
glomerular separation [1]: 1.01 ± 0.38 | glomerular width [2]: 1.02 ± 0.012 | fraction of imaged embryos annotated as normal kidney [3]: 0.917 | pronephric angle neck segment [4]: 1.03 ± 0.036

CO/N=C(\C(=O)N[C@@H]1C(=O)N2C(C(=O)OC(C)OC(C)=O)=C(COC(N)=O)CS[C@H]12)c1ccco1 (stereo partly drawn) [Cefuroxime axetil]
glomerular separation [1]: 1.21 ± 0.5 | glomerular width [2]: 1.02 ± 0.023 | fraction of imaged embryos annotated as normal kidney [3]: 0.917 | pronephric angle neck segment [4]: 1.04 ± 0.088

CC1(C)O[C@@H]2C[C@H]3[C@@H]4C[C@H](F)C5=CC(=O)C=C[C@]5(C)[C@H]4[C@@H](O)C[C@]3(C)[C@]2(C(=O)CO)O1 [Flunisolide]
glomerular separation [1]: 1.26 ± 0.42 | glomerular width [2]: 1.21 ± 0.018 | fraction of imaged embryos annotated as normal kidney [3]: 0.667 | pronephric angle neck segment [4]: 0.92856 ± 0.0002

CN1C2CCCC1CC(NC(=O)c1nn(C)c3ccccc13)C2 (stereo not drawn) [Granisetron]
glomerular separation [1]: 0.791 ± 0.23 | glomerular width [2]: 0.98 ± 0.024 | fraction of imaged embryos annotated as normal kidney [3]: 0.917 | pronephric angle neck segment [4]: 1.04 ± 0.015

Cc1cccc(C)c1NC(=O)CN1CCN(CCCC(c2ccc(F)cc2)c2ccc(F)cc2)CC1 [Lidoflazine]
glomerular separation [1]: 3 ± 1.2 | glomerular width [2]: 0.667 ± 0.014 | fraction of imaged embryos annotated as normal kidney [3]: 0.167 | pronephric angle neck segment [4]: 0.988 ± 0.13

CC(C)(C)NC(=O)[C@@H]1CN(Cc2cccnc2)CCN1C[C@@H](O)C[C@@H](Cc1ccccc1)C(=O)N[C@H]1c2ccccc2C[C@H]1O [Indinavir sulfate]
glomerular separation [1]: 1.35 ± 0.6 | glomerular width [2]: 0.851 ± 0.062 | fraction of imaged embryos annotated as normal kidney [3]: 1 | pronephric angle neck segment [4]: 1.101 ± 0.002

NCCc1c[nH]cn1 [Histamine dihydrochloride]
glomerular separation [1]: 1.1 ± 0.25 | glomerular width [2]: 0.9518 ± 0.0028 | fraction of imaged embryos annotated as normal kidney [3]: 0.833 | pronephric angle neck segment [4]: 1.03 ± 0.03

Nc1ccn([C@@H]2O[C@H](CO)[C@@H](O)C2(F)F)c(=O)n1 [Gemcitabine]
glomerular separation [1]: 0.851 ± 0.34 | glomerular width [2]: 0.99 ± 0.053 | fraction of imaged embryos annotated as normal kidney [3]: 0.917 | pronephric angle neck segment [4]: 1.03 ± 0.039
